Experimental data from PubChem BioAssay (EPA / NIEHS).
“And” between values parts separate entries of the source, which are not always exact repeats. Equal values may be shown once. Results filed as inconclusive are left out. Some structures have more than one record in an assay (separate samples or runs), and their calls can disagree. The source made the active and inactive calls. Rule for the calls, unless noted: active = hit-call score of the fitted dose curve at least 0.9, where 1 is the maximum; inconclusive = response in the unintended direction; inactive = score below 0.9.

Target: Estrogen receptor (Homo sapiens) (UniProt P03372)
Test: CCTE_Deisenroth_AIME_384WELL_LUC_Inactive: CCTE's 384-well Estrogen Receptor Transactivation Assay without AIME metabolic competence (ERTA luciferase; metabolism negative), Deisenroth Lab (AID 2284038);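 note: VM7Luc4E2 breast cells given medium preincubated 2 h with S9-free microspheres; hits raise estrogen receptor luciferase signal so potencies reflect agonists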
Summary of the method: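 Metabolism-negative mode: AIME lids stamped in alginate-water, no hepatic S9. 2 h chemical incubation → medium onto VM7Luc4E2 ERTA, 24 h. Readout luciferase luminescence; gain-of-signal fit vs 17beta-estradiol. Conc. 0.002 - 200 uM.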

Sequence of Estrogen receptor (Homo sapiens) (P03372 whole entry, looked up): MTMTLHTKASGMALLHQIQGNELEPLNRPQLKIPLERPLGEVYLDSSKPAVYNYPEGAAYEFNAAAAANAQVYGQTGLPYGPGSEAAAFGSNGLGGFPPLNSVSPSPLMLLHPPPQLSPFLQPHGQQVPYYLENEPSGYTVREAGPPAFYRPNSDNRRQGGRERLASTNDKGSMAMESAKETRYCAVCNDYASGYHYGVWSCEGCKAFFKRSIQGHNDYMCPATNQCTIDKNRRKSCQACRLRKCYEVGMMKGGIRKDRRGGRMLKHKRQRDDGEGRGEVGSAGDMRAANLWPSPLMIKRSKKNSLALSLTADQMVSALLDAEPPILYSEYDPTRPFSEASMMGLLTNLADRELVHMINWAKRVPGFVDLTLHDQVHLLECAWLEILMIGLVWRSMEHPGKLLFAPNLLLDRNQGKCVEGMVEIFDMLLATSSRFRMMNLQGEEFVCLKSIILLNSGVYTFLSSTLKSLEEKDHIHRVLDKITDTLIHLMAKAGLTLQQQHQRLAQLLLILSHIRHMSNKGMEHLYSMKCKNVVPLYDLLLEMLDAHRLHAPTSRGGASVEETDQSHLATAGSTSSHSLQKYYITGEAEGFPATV

SMILES | outcome | AC50
O=C(O)c1nc(Cl)ccc1Cl | inactive | 
CCNc1nc(Cl)nc(NC(C)C)n1 | inactive | 
C=CCC1=C(C)C(OC(=O)C2C(C=C(C)C)C2(C)C)CC1=O (centres undefined) | inactive | 
COc1cnc(OC)n2nc(NS(=O)(=O)c3c(OCC(F)F)cccc3C(F)(F)F)nc12 |  | 13.7 µM (active)
C=CC1(C)OC(=O)N(c2cc(Cl)cc(Cl)c2)C1=O (centres undefined) |  | 63.4 µM (active)
CC1=C(C(=O)Nc2ccccc2)SCCO1 | inactive | 
COC(=O)N(OC)c1ccccc1COc1ccn(-c2ccc(Cl)cc2)n1 | inactive | 
COP(N)(=O)SC (centres undefined) | inactive | 
O=C(O)COc1nc(Cl)c(Cl)cc1Cl | inactive | 
CC(Oc1ccc(Cl)cc1Cl)C(=O)O (centres undefined) | inactive | 
Oc1ccccc1-c1ccccc1 | inactive | 
Cc1c(F)c(F)c(COC(=O)C2C(/C=C(\Cl)C(F)(F)F)C2(C)C)c(F)c1F (centres undefined) | inactive | 

Test system: not listed separately
Test: CCTE_Deisenroth_AIME_384WELL_CTox_Inactive: Cytotoxicity Assessment (CTOX) in CCTE's 384-well Estrogen Receptor Transactivation Assay without AIME metabolic competence (metabolism negative), Deisenroth Lab (AID 2284039);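 note: cell viability via live-cell protease substrate cleaved to fluorescent probe; cells exposed 24 h to medium preincubated 2 h with alginate-water beads without S9; loss of fluorescence signal means loss of viability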
Summary of the method: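 Fluorescent protease-substrate viability readout after 24 h exposure of VM7Luc4E2 cells to conditioned medium. Chemicals (0.002–200 uM) first sat 2 h over alginate-water beads, no S9. Data fitted bidirectionally, loss of signal meaning viability loss.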

SMILES | outcome | AC50
COc1cnc(OC)n2nc(NS(=O)(=O)c3c(OCC(F)F)cccc3C(F)(F)F)nc12 | inactive | 
C=CC1(C)OC(=O)N(c2cc(Cl)cc(Cl)c2)C1=O (centres undefined) | inactive | 
CCc1nn(C)c(C(=O)NCc2ccc(C(C)(C)C)cc2)c1Cl | inactive | 
C#CCOS(=O)OC1CCCCC1Oc1ccc(C(C)(C)C)cc1 (centres undefined) | inactive | 
COC(=O)N(OC)c1ccccc1COc1ccn(-c2ccc(Cl)cc2)n1 |  | 19.8 µM (active)
CCOc1cc(Oc2ccc(C(F)(F)F)cc2Cl)ccc1[N+](=O)[O-] | inactive | 
CC(C)(C)c1ccc(CSc2cnn(C(C)(C)C)c(=O)c2Cl)cc1 | inactive | 
CCCCNC(=O)OCC#CI |  | 124 µM (active)
N#Cc1cc(Br)c(O)c(Br)c1 | inactive | 
Oc1ccccc1-c1ccccc1 | inactive | 
Cc1c(F)c(F)c(COC(=O)C2C(/C=C(\Cl)C(F)(F)F)C2(C)C)c(F)c1F (centres undefined) | inactive | 

Test system: not listed separately
Test: CCTE_Shafer_MEA_dev_active_electrodes_number: CCTE's Neural Network Formation Assay for Number of Active Electrodes, Shafer Lab (AID 2284040);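 for AC50: potency for loss of active electrodes versus DMSO so lower counts are hits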
Summary of the method: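 Developing rat cortical networks on MEAs, exposed DIV 0–12. Value is the AUC of active-electrode counts (≥5 spikes/min) from days 5, 7, 9, 12, relative to DMSO.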

SMILES | AC50 | outcome
CN(C)C(=S)SSC(=S)N(C)C | 0.011 µM (active) | 
CCCCOC(=O)c1ccccc1C(=O)OCCCC | 75.1 µM (active) | 
CCNc1nc(Cl)nc(NC(C)C)n1 |  | inactive
C=CCC1=C(C)C(OC(=O)C2C(C=C(C)C)C2(C)C)CC1=O (centres undefined) | 10 µM (active) and 14.8 µM (active) | 
C=CC1(C)OC(=O)N(c2cc(Cl)cc(Cl)c2)C1=O (centres undefined) | 50 µM (active) | 
CCCCNC(=O)n1c(NC(=O)OC)nc2ccccc21 | 15 µM (active) | 
COc1ccc(C(c2ccc(OC)cc2)C(Cl)(Cl)Cl)cc1 | 6.74 µM (active) | 
COC(=O)N(OC)c1ccccc1COc1ccn(-c2ccc(Cl)cc2)n1 | 77 nM (active) and 13.7 nM (active) | 
CCOc1cc(Oc2ccc(C(F)(F)F)cc2Cl)ccc1[N+](=O)[O-] | 4.91 µM (active) | 
CO/C=C(/C(=O)OC)c1ccccc1Oc1cc(Oc2ccccc2C#N)ncn1 | 1.52 µM (active) and 1.07 µM (active) | 
COP(N)(=O)SC (centres undefined) |  | inactive
Cc1ccc(-c2c(Cl)nc(C#N)n2S(=O)(=O)N(C)C)cc1 | 39 µM (active) | 
CC(C)(C)c1ccc(CSc2cnn(C(C)(C)C)c(=O)c2Cl)cc1 | 0.0031 µM (active) | 
COP(=S)(OC)Oc1nc(Cl)c(Cl)cc1Cl |  | inactive
CCCCNC(=O)OCC#CI | 3.93 µM (active) and 1.81 µM (active) | 
CCCCC(CC)COC(=O)c1ccccc1C(=O)OCC(CC)CCCC (centres undefined) | 15 µM (active) and 7.34 µM (active) | inactive
C=CCC1=C(C)[C@@H](OC(=O)[C@@H]2[C@@H](C=C(C)C)C2(C)C)CC1=O | 6.82 µM (active) | 
N#Cc1nn(-c2c(Cl)cc(C(F)(F)F)cc2Cl)c(N)c1S(=O)C(F)(F)F (centres undefined) |  | inactive
Cc1c(F)c(F)c(COC(=O)C2C(/C=C(\Cl)C(F)(F)F)C2(C)C)c(F)c1F (centres undefined) | 10 µM (active) | 
CNC(=O)ON=CC(C)(C)SC |  | inactive
CCOC(=O)CC(SP(=S)(OC)OC)C(=O)OCC (centres undefined) | 17.1 µM (active) and 6.38 µM (active) | 

Target: Estrogen receptor (Homo sapiens) (UniProt P03372)
Test: CCTE_Deisenroth_AIME_384WELL_LUC_Shift: CCTE's 384-well Estrogen Receptor Transactivation Assay with AIME metabolic competence data shift (ERTA luciferase; difference in metabolism positive and negative), Deisenroth Lab (AID 2284041; active = hit-call score of the fitted dose curve at least 0.9, where 1 is the maximum; inactive = score below 0.9;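 note: shift is response with S9 minus without S9 so positive means metabolism raised ER signal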)
Summary of the method: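 Chemicals (0.002–200 uM, 10 points) pre-incubated 2 h with alginate-encapsulated induced male Sprague Dawley rat liver S9 or S9-free, then medium applied 24 h to VM7Luc4E2 cells; luciferase. Endpoint is per-concentration difference, S9-positive minus negative.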

SMILES | outcome | AC50
CCON=C(CC)C1=C(O)CC(c2c(C)cc(C)cc2C)CC1=O (centres undefined) | inactive | 
O=C(O)c1nc(Cl)ccc1Cl | inactive | 
CCNc1nc(Cl)nc(NC(C)C)n1 | inactive | 
C=CCC1=C(C)C(OC(=O)C2C(C=C(C)C)C2(C)C)CC1=O (centres undefined) | inactive | 
COc1cnc(OC)n2nc(NS(=O)(=O)c3c(OCC(F)F)cccc3C(F)(F)F)nc12 |  | 28 µM (active)
C=CC1(C)OC(=O)N(c2cc(Cl)cc(Cl)c2)C1=O (centres undefined) |  | 42.4 µM (active)
CCc1nn(C)c(C(=O)NCc2ccc(C(C)(C)C)cc2)c1Cl | inactive | 
C#CCOS(=O)OC1CCCCC1Oc1ccc(C(C)(C)C)cc1 (centres undefined) | inactive | 
CC1=C(C(=O)Nc2ccccc2)SCCO1 | inactive | 
COC(=O)N(OC)c1ccccc1COc1ccn(-c2ccc(Cl)cc2)n1 | inactive | 
CCOc1cc(Oc2ccc(C(F)(F)F)cc2Cl)ccc1[N+](=O)[O-] | inactive | 
COP(N)(=O)SC (centres undefined) | inactive | 
O=C(O)COc1nc(Cl)c(Cl)cc1Cl | inactive | 
CC(C)(C)c1ccc(CSc2cnn(C(C)(C)C)c(=O)c2Cl)cc1 | inactive | 
CC(Oc1ccc(Cl)cc1Cl)C(=O)O (centres undefined) | inactive | 
CCCCNC(=O)OCC#CI | inactive | 
N#Cc1cc(Br)c(O)c(Br)c1 | inactive | 
Oc1ccccc1-c1ccccc1 | inactive | 
Cc1c(F)c(F)c(COC(=O)C2C(/C=C(\Cl)C(F)(F)F)C2(C)C)c(F)c1F (centres undefined) | inactive | 
